GPR151 ag: activators of human GPR151, primary screen, cell-based, PathHunter beta-arrestin, luminescence; PathHunter beta-arrestin GPR151 cells; activation, % at 11.2 µM; 1% of 650,000 active; in the data active = activation above about 4.9%;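 note: 0% = median of compound wells and 100% = cells with positive control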
MITF inh: MITF inhibitors, primary screen, biochemical, AlphaScreen, human. Microphthalmia-associated transcription factor (Homo sapiens), O75030. AlphaScreen MITF homodimerization, bead proximity signal. inhibition, % at 2.6 µM. 0.91% of 650,000 active. AID 1259374, 2018; in the data active = inhibition above about 50%;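 note: 0% = vehicle wells with protein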
Target sequence (O75030 whole entry, looked up): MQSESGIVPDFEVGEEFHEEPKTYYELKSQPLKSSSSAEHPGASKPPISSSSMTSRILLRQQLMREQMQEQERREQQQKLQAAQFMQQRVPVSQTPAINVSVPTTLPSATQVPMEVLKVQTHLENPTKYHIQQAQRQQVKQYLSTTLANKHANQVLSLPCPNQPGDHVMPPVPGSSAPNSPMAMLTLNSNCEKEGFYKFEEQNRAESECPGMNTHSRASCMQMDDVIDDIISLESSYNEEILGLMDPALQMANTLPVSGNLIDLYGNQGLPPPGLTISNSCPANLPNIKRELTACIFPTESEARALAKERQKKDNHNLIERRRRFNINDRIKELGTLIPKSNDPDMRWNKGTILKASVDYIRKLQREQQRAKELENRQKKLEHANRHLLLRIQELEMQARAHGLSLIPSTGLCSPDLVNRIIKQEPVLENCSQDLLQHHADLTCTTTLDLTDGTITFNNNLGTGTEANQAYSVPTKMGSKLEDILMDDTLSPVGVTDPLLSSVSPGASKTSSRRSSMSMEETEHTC
FBW7 act: FBW7 E3 ligase activators, primary screen, biochemical, AlphaScreen, human | AID 1259310, 2017 | 0.13% of 650,000 active | AlphaScreen FBW7–phospho-cyclin E peptide binding, activator screen | normalized activity (activation), % at 26.1 µM | F-box/WD repeat-containing protein 7 (Homo sapiens), Q969H0; in the data active = normalized activity above about 1.9%;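 note: purified mutant Fbw7 with reduced substrate affinity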
TEAD-YAP inh: TEAD-YAP interaction inhibition, primary screen, TEAD-YAP interaction inhibitor project, luminescence, HEK-TIYL cells. TEAD-Gal4/YAP UAS-luciferase luminescence. inhibition, % at 9.12 µM. 1.4% of 640,000 active; in the data active = inhibition above about 32%;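 note: 0% = median of test compound wells and 100% = reference inhibitor wells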
The depositor's hits bear a star. Shown are actives, neighbours in structure and some others; about 3.5% of the full set was active somewhere.

SMILES	GPR151 ag	MITF inh	FBW7 act	TEAD-YAP inh
CC1CC(C)CN(c2cc(=O)n(-c3ccccc3Cl)c(=O)[nH]2)C1 (stereo not given)	0.4	-1.1	0.1	4.7
CCCS(=O)(=O)N1CCC(n2nccc2NC(=O)CCCc2ccccc2)CC1	1.4	5.9	0.0	0.0
CCCCCN1C=CC(=C2C(=O)c3ccccc3C2=O)C=C1	-8.2	14.0	1.5	95.2*
O=C(Cn1ncc2c(=O)oc3ccccc3c21)Nc1cc(F)ccc1F	0.4	1.8	-0.2	0.3
CC1=CC(C)(C)N2C(=O)C(=O)c3cc(OC(=O)c4ccccc4F)cc1c32	-0.4	5.1	-0.3	45.0*
Clc1nc(NCCOc2ccccc2)c2ncn(-c3ccsc3)c2n1	0.5	-4.4	-0.1	-7.2
c1csc(CNc2ccc(-c3nc4ccccc4s3)cc2)c1	-6.5	1.3	0.4	85.9*
CCCCCNC(CC(=O)Nc1cc(C)ccc1C)C(=O)O (stereo not given)	-0.8	1.4	-0.1	7.1
COc1cc(Nc2ccc(-n3cc(CC(=O)NCCOc4ccccc4)c4ccccc43)nn2)cc(OC)c1OC	2.3	7.3	-0.1	29.0
COc1ccc2c(c1)nc(SCC(=O)C(C)(C)C)n2C	-0.1	-0.8	-0.1	-6.1
CC(C)(C)n1nc2c(c1NC(=O)c1cccc(F)c1)CSC2	0.0	-2.9	0.3	8.4
CCCCOc1ccc(C(=O)Nc2cccc(O)c2)cc1	-2.6	-1.8	0.0	81.8*
CC(=O)Nc1ccc(OCC[n+]2ccc(CCS(=O)(=O)O)cc2)cc1	0.7	6.7	0.3	5.6
CCc1c(C)sc2ncn(C3CCN(C(=O)C4CCCC(OC)C4)CC3)c(=O)c12 (stereo not given)	0.0	5.5	0.2	41.8*
CCOc1ccc(S(=O)(=O)N(CC(=O)NC2CCCC2)c2ccccc2)cc1	-2.0	12.9	0.2	0.2
CN1CCN(c2ccc(-c3nc(NCCCN4CCCC4=O)c4ncn(-c5ccsc5)c4n3)cc2)CC1	-0.5	-6.5	0.2	35.1*
COc1ccc(OCCOc2ccc(C)cc2[N+](=O)[O-])cc1	0.8	11.2	0.4	-54.8
Cc1ccc(C)n1-c1ccc(C(=O)O)c(Cl)c1	2.4	81.3*	-0.7	-6.5
CCN1/C(=C/C=C/c2oc3ccc4ccccc4c3[n+]2CC)Oc2ccc3ccccc3c21	1.7	-8.2	0.2	77.9*
Cc1cccc(-n2ncc3c(NC4CCCCC4)ncnc32)c1	2.0	-6.2	0.1	53.4*
FC(F)(F)c1ccc(Cn2cnc3c(NC4CC4)nc(Nc4ccccc4)nc32)cc1	-0.6	16.2	0.2	35.3*
Cc1ccc(NC(=O)c2c(C)c(-c3ccc(Cl)cc3Cl)nc3ccccc23)cc1[N+](=O)[O-]	0.5	-5.8	-0.1	0.5
Cc1c(C(=O)OCCOC(C)C)[nH]c2c1C(=O)CC(c1ccccc1)C2 (stereo not given)	0.7	10.6	-0.2	48.1*
O=C1NC(=S)N/C1=C/c1ccc(-c2ccc(Cl)c([N+](=O)[O-])c2)o1	0.2	13.8	0.8	-4.2
COc1ccc(O)c(/C=N/NC(=O)c2ccc(NC(=O)c3ccccc3Cl)cc2)c1	2.2	0.6	0.0	34.1*
SMILES	GPR151 ag	MITF inh	FBW7 act	TEAD-YAP inh
CCN(CC)c1ccc(/C=N/NC(=O)c2nnn(-c3nonc3N)c2COC)c(O)c1	0.0	-6.8	-0.1	36.5*
CC1=NC(Nc2nc(C)c3cc(C)ccc3n2)=NC(C)(C)C1	-1.1	-7.7	0.6	37.0*
CC(=O)Nc1ccc(C2=NN(C)C(=NCc3ccccc3)SC2)cc1	0.4	13.6	0.0	1.9
Nc1nc(Nc2ccncn2)nc2c1ncn2-c1ccsc1	0.0	12.3	15.6*	38.3*
COC(=O)c1ccc(OCCN2CCOCC2)cc1	2.4	-4.9	0.0	-20.4
Cc1ccc(NC(=O)CC2Sc3ccccc3NC2=O)c([N+](=O)[O-])c1 (stereo not given)	1.3	2.2	-0.2	48.1*
COc1ccc(/C=N\NC(=O)C2=NNC(=O)C2C)cc1 (stereo not given)	-0.7	7.3	-0.3	36.0*
Cc1cc(NCCOc2ccccc2)nc(-c2c(C)nn(C)c2C)n1	1.2	6.8	0.1	-4.8
CCOc1cc2c(c([N+](=O)[O-])c1)NC(C(=O)O)C1CC=CC21 (stereo not given)	-1.1	73.4*	-1.0	13.1
Cc1ccc(N2C(=O)c3cccc4c(N5CCCCC5)ccc(c34)C2=O)c2cccnc12	2.1	4.3	0.2	5.9
COc1ccc(CC2(CO)CCN(Cc3cccnc3)CC2)cc1	1.4	-5.1	-0.1	6.3
O=C1c2ccc([N+](=O)[O-])cc2C(=O)N1c1ccc(O)cc1	1.8	-4.5	-0.1	6.5
Brc1cccc(OCCOCCn2ccnc2)c1	0.9	21.4	0.0	1.8
O=C1OCC2=C1C(c1ccc3c(c1)OCO3)Nc1ccc3ccccc3c12 (stereo not given)	1.7	-8.5	0.0	53.9*
O=C(NCc1nc2ccccc2[nH]1)c1ccnc(-c2ccc(N3CCOCC3)nc2)c1	-1.7	6.4	-0.2	31.9*
CCCC(=O)N1CCC(O)(c2ccccc2F)CC1	-0.1	9.8	-0.1	-0.1
CC(C)(C)c1ccc(OCC(=O)c2ccc(O)cc2O)cc1	-3.3	-5.8	-0.1	96.0*
Cc1cc(C)cc(-n2nc3c(c2NC(=O)c2ccc(S(=O)(=O)N(C)C)cc2)CSC3)c1	0.0	-1.4	0.0	-7.8
c1ccc2c(c1)nnn1c3ccccc3nc21	-9.2	4.1	0.0	34.8*
Clc1ccccc1/C=C(/c1ccccc1)c1nc2ccccc2[nH]1	-1.0	17.1	0.1	4.0
CC(C)(C)c1ccc(-c2nc(-c3nonc3N)no2)cc1	-0.1	-2.1	0.1	51.5*
O=C(N1CCN(c2ccccn2)CC1)N1c2ccccc2Sc2ccccc21	-1.1	-0.2	0.6	51.1*
O=C(c1ccccc1)c1ccc(OCCCCN2CCOCC2)cc1	-1.8	47.6	0.6	-3.5
CCCNc1nc(SC)nc2c1cnn2CCNC(=O)c1ccc(OC)cc1OC	1.5	1.6	0.0	36.0*
O=C(NCc1ccccc1)C(c1cccs1)N(Cc1cccs1)C(=O)c1cnccn1 (stereo not given)	-0.6	18.2	0.1	6.4
SMILES	GPR151 ag	MITF inh	FBW7 act	TEAD-YAP inh
COc1ccc(-c2cc(Nc3ccc(Oc4ccccc4)cc3)nc(N)n2)cn1	1.7	6.4	0.4	44.0*
CC(=O)NC(c1ccc(N(C)C)cc1)c1cc(Cl)c2cccnc2c1O (stereo not given)	-0.1	31.7	-0.5	29.7
CCCSC1=C(C#N)C2(CCCCC2)C(C#N)=C(N)N1	1.4	18.4	1.0	7.0
Cc1ccc(C)c(NC(=O)CSc2nnc(-c3cccn(C)c3=O)n2C)c1	1.7	-7.8	-0.2	3.0
COCCOC(=O)c1[nH]c2c(c1C)C(=O)CC(c1ccc(F)cc1)C2 (stereo not given)	-0.4	6.6	0.1	35.2*
Cc1ccc2oc(=O)c3cnn(CC(=O)Nc4ccccc4N4CCN(C)CC4)c3c2c1	0.8	-3.2	0.2	-17.1
O=C(CCl)Nc1ccc(Cl)c(C(F)(F)F)c1	1.7	-1.1	0.2	39.5*

Screening results (PubChem)
